TDP1 cell noCPT: qHTS for Inhibitors of human tyrosyl-DNA phosphodiesterase 1 (TDP1): qHTS in cells in absence of CPT | DT40 Tdp1-/- hTDP1 cells, no CPT, ATP luminescence, 48 h | Potency, µM (top dose mostly 46.2 µM), for inactives: top-dose activity change, negative = growth inhibition, actives largely listed as inhibitors | hit rate 15% among 420,000 | AID 686978, 2013; also: potency is read from the fitted curve at half-maximal effect; nearly all actives have a fitted effect of over 55% in size
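Stably hTDP1-transfected Tdp1-null chicken DT40 cells were treated with library compounds minus camptothecin and grown for at least 48 hr at 37 °C, after which cellular ATP was quantified by luminescence.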
IL1B secr inh: blocks inflammasome-driven IL-1 beta release | THP-1 LPS/ATP IL-1B secretion, AlphaLISA, 16 h; hits give low values | hit rate 4.7% among 360,000 | activity change, % at 57.5 µM; in the data active = activity change below about -50%; inconclusive = mostly about -30% to -49%
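Secreted IL-1B measured by AlphaLISA bead assay after 16 h compound exposure of THP-1 cells; compounds (final up to 57.5 uM) added 1 h before LPS (250 ng/mL) and ATP (1.25 mM) stimulation; lower signal means less secretion.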
HT1080NT lethal: kills 2HG-producing HT-1080-NT fibrosarcoma cells. HT-1080-NT fibrosarcoma viability, CellTiter-Glo ATP luminescence, 48 h. Potency, µM (doses to about 46.1 µM), for inactives: top-dose activity, negative = less viability, most hits filed as cytotoxic. hit rate 1.6% among 360,000;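 also: NT is the 2HG producing partner of a matched IDH1 knockdown line; potency is read from the fitted curve at half-maximal effect; 0% = DMSO-treated cells and -100% = media-only wells without cells; nearly all actives have a fitted effect of over 55% in size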
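Viability by CellTiter-Glo luminescence after 48 h compound exposure at 37C of HT-1080-NT cells (750/well, RPMI, 5% FBS). % activity scaled between DMSO wells and medium-only wells, then curve-fitted and categorized by curve class.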
HT1080 IDH1KD tx: toxicity to HT-1080 IDH1 knockdown cells (counter line); HT-1080 IDH1 knockdown viability, ATP luminescence, 48 h; Potency, µM (titrated, usually from 46.1 µM), inactives show top-dose activity, negative = toxicity, actives largely listed as cytotoxic; hit rate 2% among 360,000;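 also: potency is read from the fitted curve at half-maximal effect; 0% = DMSO wells and -100% = cell-free medium wells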
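Cytotoxicity counter-line: IDH1KD HT-1080, 48 h, CellTiter-Glo. Curves classed by r2, magnitude and activity.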
DT40 TDP1 CPT: growth inhibition of DT40 Tdp1-/-;hTDP1 cells with camptothecin (screen for TDP1 inhibitors); chicken DT40 Tdp1-/-;hTDP1 cells + 20 nM CPT, ATP luminescence, 48 h; Potency, µM (series often up to 46.2 µM), for the others: top-dose activity change, negative = growth inhibition, hits mostly inhibitors; hit rate 12% among 420,000; AID 686979; also: potency is read from the fitted curve at half-maximal effect; nearly all actives have a fitted effect of over 55% in size
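Chicken DT40 Tdp1-/- cells stably complemented with human TDP1 were seeded at 400 cells/well in medium containing 20 nM camptothecin, exposed to pin-transferred compounds, and grown at 37 °C for at least 48 hr. Viability was read as ATP luminescence.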
* marks the source's active call; other numbers are inactive results; ? = inconclusive; . = no result given; [ ] = dose if it differs, or a comment. Rows were chosen to be rich in hits. Some 19% of all compounds tested hit in one or more screens of this group. Unless noted, calls follow the shape of the dose curve; as a rule, active = well fitted curve in the direction sought with a large enough effect; inconclusive = small, poorly fitted or top-dose-only effect, or another doubt; inactive = no such curve, though single readings can be large; an effect the other way counts as inactive or inconclusive. Unless noted, % is scaled to controls: 0 for no effect and ±100 for the full control effect.

SMILES	TDP1 cell noCPT	IL1B secr inh	HT1080NT lethal	HT1080 IDH1KD tx	DT40 TDP1 CPT
CNc1nnc(-c2cc3cc(Cl)ccc3oc2=O)s1	1%	-7	12%	1%	-21%
CC1=NN(C(N)=S)C(=O)C1N=Nc1ccccc1C(=O)O (centres undefined)	-12%	-4	0%	-8%	-5%
O=C(COC(=O)Cc1ccccc1[N+](=O)[O-])NCc1ccccc1Cl	12%	-2	4%	0%	-3%
Cc1c(C(=O)N(C)C2CCOC2)sc2ncnc(NCC3(c4ccccc4)CCOCC3)c12 (centres undefined)	-23%	.	.	.	-20%
Cc1ccc(S(=O)(=O)N2CCOCC2)cc1NC(=O)c1cc(-c2ccccn2)nc2ccccc12	-27%	-51*	?	?	?
O=C(CNC1=NCCC1)c1ccc(Cl)cc1	7%	57	-5%	-7%	6%
CC(=O)Nc1cccc(-c2ccnc3c2CC(C)(C(=O)Nc2ccc(F)c(Cl)c2)O3)c1 (centres undefined)	?	0	?	?	?
COc1ccc(-c2cc(C(F)(F)F)nc(S(=O)(=O)CCCC(=O)Nc3ccccc3C(F)(F)F)n2)cc1OC	2.1µM*	.	.	.	1.2µM*
O=C(C(Cl)Cl)N1c2ccccc2OCC1c1ccccc1 (centres undefined)	15µM*	-9	-10%	-19%	18µM*
CCc1cccc(NS(=O)(=O)c2ccc3c(c2)CC(C)N3C(=O)C2CC2)c1 (centres undefined)	3.7µM*	.	.	.	6.5µM*
COc1ccc(C(=O)N(c2ccc(OC)cc2)S(=O)(=O)c2cccs2)cc1	?	25	-1%	0%	?
CC(=O)Nc1cccc(C(=O)/C=C/c2ccc(Br)cc2)c1	4.6µM*	-107*	?	-1%	3.3µM*
COc1ccccc1CNC(=O)c1cccs1	-22%	22	12%	5%	-12%
O=C(NCc1cccs1)c1csc([C@@H]2O[C@H](CO)[C@H](O)[C@H](O)[C@H]2O)n1	9%	13	25%	?	3%
Cc1ccccc1NC(=O)c1cccc(S(=O)(=O)Oc2ccc([N+](=O)[O-])cc2)c1	?	-58*	-6%	0%	?
CCCN1C(=O)/C(=C/c2ccc3c(c2)OCO3)NC1=S	-19%	3	-1%	-2%	-11%
CC(C)C1CC(CCNCc2ccc3c(c2)OCO3)(c2ccccc2)CCO1 (centres undefined)	?	-69*	18µM*	26µM*	?
CC(C)COC(=O)c1ccc2c(c1O)C(=O)c1ccccc1C2=O	23µM*	-12	4%	19%	?
Cc1ccc2c(CNCc3cccs3)c(C(=O)O)n(Cc3ccc(F)cc3)c2c1	5.2µM*	.	.	.	6.5µM*
CC(C)Cn1c([N+](=O)[O-])nc2c1c(=O)[nH]c(=O)n2C	4.6µM*	-98*	13µM*	16µM*	3.3µM*
COc1ccc(N2C(=O)C3CCCN3C2c2cc(OC)c(OC)c(OC)c2)cc1 (centres undefined)	-15%	-21	2%	-11%	-16%
COc1cc(OC)cc(C(=O)NCC(=O)Nc2ccc(-c3ccccc3)cc2)c1	18µM*	39	2.9µM*	5.8µM*	16µM*
Cc1ccc2ncc(C(=O)NCCc3ccc(S(N)(=O)=O)cc3)c(=O)n2c1	-7%	.	.	.	-8%
CCc1nc2c(OCc3ccc(F)c(F)c3)cccn2c1N(C)C(=O)c1ccc(C)cc1	9.2µM*	-15	-25%	-4%	23µM*
CC(=O)c1sc(NC(=O)C=C(C)C)nc1C	-9%	20	-1%	-12%	-6%
SMILES	TDP1 cell noCPT	IL1B secr inh	HT1080NT lethal	HT1080 IDH1KD tx	DT40 TDP1 CPT
CC(C)Cn1c(N)c(C(=O)COC(=O)c2c(F)cccc2F)c(=O)n(C)c1=O	-13%	4	1%	-2%	-26%
CN(C)c1ccc(CC(=O)N2CCCC(c3cc(C(=O)Nc4ccc(F)c(Cl)c4)no3)C2)cc1 (centres undefined)	23µM*	-1	-25%	?	16µM*
CCOC(=O)C1=C[C@@H](C(C)(C)C)N(S(=O)(=O)c2ccc([N+](=O)[O-])cc2)[C@H]1c1ccccc1	?	0	?	?	?
Cc1c(NC(=S)NC(=O)C(C)(C)C)cccc1[N+](=O)[O-]	?	5	-1%	-19%	-3%
Cc1nnc(SC(C)C(=O)Nc2ccc(Cl)cn2)n1Cc1ccccc1 (centres undefined)	?	-60*	?	-5%[9.24 µM]	-26%
Cc1ccccc1CNC(=O)c1ccc2c(c1)N(Cc1ccccc1)CCS2	21µM*	.	.	.	?
CCOc1ccc(NC(=O)CS(=O)(=O)Cc2nc(-c3ccc(C)cc3)oc2C)cc1	-25%	.	.	.	-5%
CN(C)C(=C(C#N)C#N)N1CCN(c2ccc(Cl)c(Cl)c2)CC1	?	-8	-1%	7%	-21%
